The results in this text go back to PubChem BioAssay (NCATS).

Results filed as inconclusive are left out. Active and inactive are the calls of the source. Unless noted, calls come from the whole dose curve; as a rule, active = well fitted curve in the direction sought with a large enough effect; inconclusive = small, poorly fitted or top-dose-only effect, or another doubt; inactive = no such curve, though single readings can be large; an effect the other way counts as inactive or inconclusive.

The target of test [1] is Glucocorticoid receptor (Homo sapiens) (UniProt P04150). As to the kind of experiment: qHTS assay for small molecule agonists of glucocorticoid receptor signaling (AID 588532; active = well fitted curve in the direction sought with a large enough effect in the signal ratio, with a control signal flat; the % refers to the signal ratio;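 note: 100% = dexamethasone at 0.1 µM and 0% = DMSO only wells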). Particulars: HeLa MMTV-bla, beta-lactamase ratio, agonist, 18 h; stronger effect = higher value; percent of dexamethasone control, DMSO zero. Summed up:
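Cells were plated and rested 3-5 h at 37 C, compounds were added in titration and incubated 18 h, then CCF4 substrate was loaded for 2 h at RT before reading blue/green fluorescence. EC50 came from Hill-equation fitting.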

Test [2] shares this target. In words: qHTS assay for small molecule antagonists of glucocorticoid receptor signaling (AID 588533; active = well fitted inhibition curve with a large enough effect in the signal ratio, with a control signal flat, not every such curve was filed as active; the % refers to the signal ratio;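 note: cells stimulated with 2 nM dexamethasone as agonist; % is set by controls: 0 for no effect and ±100 for the full control effect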). Particulars: HeLa MMTV-bla, GRE beta-lactamase ratio, antagonist mode, 18 h; series mostly up to 76.8 µM. Put shortly:
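Antagonist-mode qHTS: compound titrations added to GRE-bla HeLa cells, then dexamethasone 2 nM final; 18 h, 37 C. CCF4 FRET fluorescence normalized to dexamethasone and DMSO; IC50 from Hill fit.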

A short description of test [3]: qHTS assay for small molecule antagonists of peroxisome proliferator-activated receptor delta signaling (AID 588535).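 Note: cells co-treated with a PPAR-delta agonist as stimulator during compound exposure.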 Particulars: HEK293T PPARd-UAS-bla, beta-lactamase FRET ratio, 18 h; 460 nm channel. Put shortly: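 Cells were seeded at 4000 per well in assay medium containing 2% charcoal/dextran FBS and held 5 hrs at 37 C. Compounds were then added for 18 hrs. CCF4 substrate was applied for 2 hrs at room temperature before fluorescence reading.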

Test [4] has as its target Vitamin D3 receptor (Homo sapiens) (UniProt P11473). In words: qHTS assay for small molecule agonists of vitamin D receptor signaling (AID 588543; calls by dose curve;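 note: 0% = DMSO basal and 100% = reference agonist control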). Particulars: HEK293T VDR-UAS-bla, beta-lactamase ratio, 16 h; series mostly up to 76.8 µM. Summed up: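 Agonist-mode beta-lactamase reporter: HEK293T VDR-UAS-bla cells in charcoal-stripped 2% FBS, compound series 16 h 37 C, CCF4 2 h RT. EC50 from Hill fit, scaled against DMSO and 50 nM calcitriol control.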

Test [5] in a line: qHTS assay for small molecule agonists of retinoid X receptor alpha signaling (AID 588544). Particulars: HEK293T RXRa-UAS-bla, beta-lactamase reporter, 18 h; 530 nm emission.
In test [6] the target is Thyroid hormone receptor beta (Homo sapiens) (UniProt P10828). In words: qHTS assay for small molecule agonists of thyroid hormone receptor beta signaling (AID 588545; calls by dose curve;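 note: 0% = DMSO only and 100% = 10 nM T3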). Particulars: TR-UAS-bla GripTite HEK 293, beta-lactamase ratio, agonist mode, 18 h; series mostly up to 76.7 µM. Summed up:
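Stimulation of a TR-driven beta-lactamase reporter was quantified in GripTite HEK 293 cells. Compound series ran for 18 hrs; curves were normalized to T3 and DMSO controls and fitted to yield EC50.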

Test [7] is described as follows: qHTS assay for small molecule antagonists of retinoid X receptor alpha signaling (AID 588546; active = well fitted inhibition curve with a large enough effect in the signal ratio, with a control signal flat, not every such curve was filed as active; the % refers to the signal ratio;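 note: cells stimulated with 9-cis-retinoic acid as agonist; % is set by controls: 0 for no effect and ±100 for the full control effect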). Particulars: HEK293T RXRa-UAS-bla, beta-lactamase ratio, antagonist mode; measured here: W530 green channel, cytotoxicity proxy. Put shortly: (§1)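 Beta-lactamase reporter inhibition, read as CCF4 fluorescence ratio (ex 405, em 460/530 nm) after 2 h at RT. HEK293T UAS-bla cells, 2500/well, were stimulated with 9-cis-RA at 500 or 100 nM final alongside test compound for 18 h at 37 C.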

In test [8] the target is Retinoic acid receptor RXR-alpha (Homo sapiens) (UniProt P19793). Described as above. Particulars: HEK293T RXRa-UAS-bla, beta-lactamase ratio, antagonist mode. Put shortly: as §1
Sequence of Retinoic acid receptor RXR-alpha (Homo sapiens) (P19793 whole entry, looked up): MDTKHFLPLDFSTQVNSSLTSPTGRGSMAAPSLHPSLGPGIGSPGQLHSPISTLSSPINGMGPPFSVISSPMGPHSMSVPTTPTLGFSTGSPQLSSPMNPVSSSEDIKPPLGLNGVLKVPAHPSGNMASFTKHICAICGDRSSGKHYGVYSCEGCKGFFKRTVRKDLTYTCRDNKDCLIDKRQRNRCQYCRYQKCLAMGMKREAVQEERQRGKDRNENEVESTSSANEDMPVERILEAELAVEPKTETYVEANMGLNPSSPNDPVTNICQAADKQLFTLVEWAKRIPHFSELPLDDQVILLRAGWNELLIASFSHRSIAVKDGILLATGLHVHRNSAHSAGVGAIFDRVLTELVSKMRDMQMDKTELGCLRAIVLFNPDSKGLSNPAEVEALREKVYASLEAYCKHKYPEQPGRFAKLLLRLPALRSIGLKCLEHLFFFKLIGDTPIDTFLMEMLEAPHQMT
Test [9] can be described thus: qHTS assay for small molecule activators of the p53 signaling pathway (AID 651743; active = well fitted activation curve with a large enough effect in the signal ratio, not every such curve was filed as active; the % refers to the signal ratio; note: % of control where 0% means no effect). Particulars: HCT-116 p53RE-bla, beta-lactamase FRET ratio, 16 h; activation: stronger effect = higher value. Summed up: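 HCT-116 p53RE-bla, 4,000 cells/well; 5 h settle; cpd/DMSO 16 h, 37 C; LiveBLAzer B/G 2 h RT; fluorescence intensity.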
The nature of test [10]: qHTS assay for small molecule agonists of the antioxidant response element (ARE) signaling pathway measured by Nrf2-dependant transcriptional activity (AID 720636; active = well fitted curve in the direction sought with a large enough effect in the repeat runs; an effect the other way counts as inactive or inconclusive; note: % of control where 0% means no effect). Particulars: ARE-luc HepG2, Nrf2 luciferase reporter, 16 h; series mostly up to 92.4 µM. Summed up: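 ONE-Glo luminescence, read 30 min after reagent addition at room temperature, reflected ARE reporter activity in HepG2 cells that had been incubated with compound for 16 hr at 37 C in 1% dialyzed FBS.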

A short description of test [11]: qHTS assay for small molecule agonists of the antioxidant response element (ARE) signaling pathway measured by Nrf2-dependant transcriptional activity - cell viability counter screen (AID 720653; active = well fitted curve in the direction sought with a large enough effect in the repeat runs; an effect the other way counts as inactive or inconclusive; note: % is set by controls: 0 for no effect and ±100 for the full control effect). Particulars: ARE-bla HepG2 viability, CellTiter-Glo ATP luminescence, 16 h; max response: stronger effect = lower value. Put shortly: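 ARE-bla HepG2 cells treated with compounds for 16 h at 37C; this counter screen measures viability as intracellular ATP by CellTiter-Glo luminescence after 30 min at room temperature.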

A short description of test [12]: qHTS assay for cell viability of HEK293 cells (AID 743288). Note: % is set by controls: 0 for no effect and ±100 for the full control effect; nearly all actives have a fitted effect of over 50% in size. Particulars: ATP luminescence (CellTiter-Glo), 18 h; max response: stronger effect = lower value. Put shortly:
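Total intracellular ATP, measured with a luciferase-coupled reagent, indicates the number of viable HEK293 cells. Exposure to test chemicals lasts 18 h at 37 C in 1,536-well format at 2,000 cells/well.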

Test [13] can be described thus: qHTS assay for cell viability of the p53RE-bla HCT-116 cell line (AID 743292). Note: % is set by controls: 0 for no effect and ±100 for the full control effect; nearly all actives have a fitted effect of over 55% in size. Particulars: p53RE-bla HCT-116 viability, ATP luminescence, 16 h; series mostly up to 95 µM. Put shortly: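 After plating at 4,000 cells per well and a 5 h rest at 37 C, HCT-116 cells carrying p53RE-bla received test chemicals in DMSO. Sixteen hours later at 37 C, CellTiter-Glo was added and luminescence recorded following 30 min at room temperature.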

The target of test [14] is Nuclear receptor subfamily 1 group I member 2 (Rattus norvegicus) (UniProt Q9R1A7). In words: qHTS assay for small molecule activators of the rat pregnane X receptor (rPXR) signaling pathway (AID 651751; call rule not given here; note: 0% is about no effect). Particulars: rPXR reporter cells, luciferase (One-Glo), 24 h.
Sequence of Nuclear receptor subfamily 1 group I member 2 (Rattus norvegicus) (Q9R1A7 whole entry, looked up): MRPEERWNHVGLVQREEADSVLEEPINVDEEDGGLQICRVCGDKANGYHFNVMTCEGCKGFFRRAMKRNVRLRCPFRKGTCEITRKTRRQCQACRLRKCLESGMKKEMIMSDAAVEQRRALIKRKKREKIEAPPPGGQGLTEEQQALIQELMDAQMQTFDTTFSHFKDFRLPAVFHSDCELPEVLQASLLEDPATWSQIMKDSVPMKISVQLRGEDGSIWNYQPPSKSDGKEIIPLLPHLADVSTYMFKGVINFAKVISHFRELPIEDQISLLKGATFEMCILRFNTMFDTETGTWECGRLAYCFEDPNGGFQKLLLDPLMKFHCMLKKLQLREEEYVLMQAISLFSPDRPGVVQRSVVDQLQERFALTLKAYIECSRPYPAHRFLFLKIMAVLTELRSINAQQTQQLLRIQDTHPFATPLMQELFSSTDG
Test [15] in a line: qHTS assay for environmental chemicals that activate the Aryl hydrocarbon Receptor (AhR) signaling pathway (AID 651777). Note: % of control where 0% means no effect; nearly all actives have a fitted effect of over 15% in size. Particulars: 1A2-DRE human hepatoma cells, luciferase, 24 h; activation: stronger effect = higher value. Put shortly:
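Following a 24 hr incubation with test chemicals at 37 C and 5% CO2, 1A2-DRE human hepatoma cells received One-Glo reagent; after 30 min at room temperature, luciferase output reflected CYP1A2 induction via AhR.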

The target of test [16] is Peroxisome proliferator-activated receptor alpha (Homo sapiens) (UniProt Q07869). As to the kind of experiment: qHTS assay for small molecule agonists of the peroxisome proliferator-activated receptor alpha (PPARalpha) signaling pathway (AID 651778). Note: % of control where 0% means no effect. Particulars: PathHunter PPARalpha complementation, chemiluminescence, 6 h; max response: stronger effect = higher value. Summed up: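 Enzyme-fragment complementation assay in which ligand-bound PPARalpha translocates and forms an active enzyme that generates chemiluminescence. Cells were plated overnight, exposed to compound for 6 hr at 37 C, and then given detection reagent for 60 min at room temperature.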
Sequence of Peroxisome proliferator-activated receptor alpha (Homo sapiens) (Q07869 whole entry, looked up, the tested form may be a part): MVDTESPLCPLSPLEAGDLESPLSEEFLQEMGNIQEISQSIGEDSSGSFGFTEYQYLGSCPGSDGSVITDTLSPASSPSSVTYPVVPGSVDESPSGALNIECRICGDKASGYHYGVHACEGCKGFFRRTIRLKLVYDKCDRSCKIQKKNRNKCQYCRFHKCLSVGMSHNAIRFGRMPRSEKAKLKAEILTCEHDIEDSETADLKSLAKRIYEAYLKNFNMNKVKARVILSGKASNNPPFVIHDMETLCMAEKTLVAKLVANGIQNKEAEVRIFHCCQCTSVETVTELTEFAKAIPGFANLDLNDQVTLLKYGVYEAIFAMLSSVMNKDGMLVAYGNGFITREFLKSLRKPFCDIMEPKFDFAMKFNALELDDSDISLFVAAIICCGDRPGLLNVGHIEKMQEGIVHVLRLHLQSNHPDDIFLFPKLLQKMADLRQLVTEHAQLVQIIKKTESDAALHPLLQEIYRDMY

Test [17] can be described thus: qHTS assay for small molecule activators of the human pregnane X receptor (PXR) signaling pathway (AID 720659; call rule not given here; note: 0% is about no effect). Particulars: DPX-2 HepG2 CYP3A4-luciferase, 24 h; series mostly up to 92.3 µM.
In test [18] the target is Peroxisome proliferator-activated receptor gamma (Homo sapiens) (UniProt P37231). In words: qHTS assay for small molecule agonists of peroxisome proliferator-activated receptor gamma signaling (AID 588536; active = well fitted curve in the direction sought with a large enough effect in the signal ratio, with a control signal flat, not every such curve was filed as active; the % refers to the signal ratio;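 note: 0% = DMSO basal wells and 100% = rosiglitazone at 2 µM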). Particulars: HEK293 PPARg-UAS-bla, beta-lactamase ratio, 16 h, percent of rosiglitazone response, DMSO as zero; series mostly up to 76.7 µM. Summed up:
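HEK293 UAS-bla reporter line, 1% charcoal/dextran FBS; titration, 16 h, 37 C; CCF4 loading 2 h RT; fluorescence 460/530 nm. Normalized to rosiglitazone 2 uM = 100%, DMSO = 0%.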

For test [19] the target is unchanged. As to the kind of experiment: qHTS assay for small molecule antagonists of peroxisome proliferator-activated receptor gamma signaling (AID 588537; active = well fitted inhibition curve with a large enough effect in the signal ratio, with a control signal flat, not every such curve was filed as active; the % refers to the signal ratio;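 note: reporter cells co-stimulated with 50 nM rosiglitazone agonist during compound treatment; % of control where 0% means no effect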). Particulars: HEK293 PPARg-UAS-bla, beta-lactamase ratio, antagonist mode; series mostly up to 76.8 µM. Summed up:
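Step one: plate 3000 HEK293 UAS-bla cells per well in medium with 1% stripped serum and hold 6-6.5 h at 37 C. Step two: add compound and 50 nM agonist for 16 h. Step three: CCF4 loading, fluorescence read.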

Test [20] can be described thus: qHTS assay for small molecule activators of the nuclear factor-kappa B (NF-kB) signaling pathway (AID 651749; active = well fitted activation curve with a large enough effect in the signal ratio; the % refers to the signal ratio; note: % of control where 0% means no effect). Particulars: NF-kB-bla ME-180 cells, beta-lactamase FRET ratio, 16 h; activation: stronger effect = higher value. Put shortly: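 Incubation lasted 16 hr at 37C in 5% CO2 after 23 nL compound addition to ME-180 NF-kB-bla cells. Activation appears as beta-lactamase-mediated FRET loss.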

Sequence of Thyroid hormone receptor beta (Homo sapiens) (P10828 whole entry, looked up): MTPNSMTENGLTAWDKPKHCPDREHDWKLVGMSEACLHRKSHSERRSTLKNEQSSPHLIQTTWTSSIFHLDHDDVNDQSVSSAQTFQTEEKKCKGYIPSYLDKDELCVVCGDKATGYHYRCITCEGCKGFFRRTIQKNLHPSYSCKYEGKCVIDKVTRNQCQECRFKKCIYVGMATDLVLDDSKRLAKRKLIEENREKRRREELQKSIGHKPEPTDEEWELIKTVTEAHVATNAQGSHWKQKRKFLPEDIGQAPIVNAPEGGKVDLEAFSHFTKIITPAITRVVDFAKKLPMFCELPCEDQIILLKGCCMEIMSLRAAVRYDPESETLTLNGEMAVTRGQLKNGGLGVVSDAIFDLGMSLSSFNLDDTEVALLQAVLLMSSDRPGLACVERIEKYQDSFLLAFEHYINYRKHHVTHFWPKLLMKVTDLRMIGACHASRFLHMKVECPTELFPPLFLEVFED
Sequence of Vitamin D3 receptor (Homo sapiens) (P11473 whole entry, looked up): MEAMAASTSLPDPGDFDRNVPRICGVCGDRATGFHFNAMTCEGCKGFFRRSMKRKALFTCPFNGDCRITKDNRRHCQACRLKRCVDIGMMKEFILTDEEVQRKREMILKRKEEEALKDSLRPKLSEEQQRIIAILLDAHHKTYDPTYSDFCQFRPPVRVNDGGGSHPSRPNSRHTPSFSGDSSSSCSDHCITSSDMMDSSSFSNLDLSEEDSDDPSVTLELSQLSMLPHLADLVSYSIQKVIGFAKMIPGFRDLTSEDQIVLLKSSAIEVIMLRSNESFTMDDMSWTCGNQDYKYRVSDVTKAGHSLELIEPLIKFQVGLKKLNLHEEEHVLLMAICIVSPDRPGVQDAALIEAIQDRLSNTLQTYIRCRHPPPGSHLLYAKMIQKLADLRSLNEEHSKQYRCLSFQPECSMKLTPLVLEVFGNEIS
Sequence of Glucocorticoid receptor (Homo sapiens) (P04150 whole entry, looked up): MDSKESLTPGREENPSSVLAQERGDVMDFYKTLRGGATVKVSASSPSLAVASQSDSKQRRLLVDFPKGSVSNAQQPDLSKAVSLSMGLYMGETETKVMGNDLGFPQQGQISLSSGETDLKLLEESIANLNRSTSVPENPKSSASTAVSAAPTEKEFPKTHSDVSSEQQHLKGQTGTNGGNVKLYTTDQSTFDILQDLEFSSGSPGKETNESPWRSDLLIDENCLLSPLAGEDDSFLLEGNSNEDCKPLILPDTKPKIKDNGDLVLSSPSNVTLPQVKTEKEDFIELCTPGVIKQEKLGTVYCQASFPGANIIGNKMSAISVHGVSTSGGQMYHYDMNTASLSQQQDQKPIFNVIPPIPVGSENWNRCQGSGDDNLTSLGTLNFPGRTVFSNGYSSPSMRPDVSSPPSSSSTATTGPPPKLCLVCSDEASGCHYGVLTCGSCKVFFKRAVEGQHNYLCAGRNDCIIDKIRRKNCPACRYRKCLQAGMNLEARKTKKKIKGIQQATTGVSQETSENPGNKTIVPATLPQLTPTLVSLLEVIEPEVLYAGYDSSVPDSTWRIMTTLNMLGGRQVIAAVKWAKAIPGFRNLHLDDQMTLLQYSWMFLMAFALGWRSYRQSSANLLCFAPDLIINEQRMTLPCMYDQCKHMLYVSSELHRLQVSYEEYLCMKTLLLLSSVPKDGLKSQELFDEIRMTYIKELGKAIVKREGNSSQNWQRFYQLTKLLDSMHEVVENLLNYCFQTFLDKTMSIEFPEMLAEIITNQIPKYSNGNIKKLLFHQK
Sequence of Peroxisome proliferator-activated receptor gamma (Homo sapiens) (P37231 whole entry, looked up): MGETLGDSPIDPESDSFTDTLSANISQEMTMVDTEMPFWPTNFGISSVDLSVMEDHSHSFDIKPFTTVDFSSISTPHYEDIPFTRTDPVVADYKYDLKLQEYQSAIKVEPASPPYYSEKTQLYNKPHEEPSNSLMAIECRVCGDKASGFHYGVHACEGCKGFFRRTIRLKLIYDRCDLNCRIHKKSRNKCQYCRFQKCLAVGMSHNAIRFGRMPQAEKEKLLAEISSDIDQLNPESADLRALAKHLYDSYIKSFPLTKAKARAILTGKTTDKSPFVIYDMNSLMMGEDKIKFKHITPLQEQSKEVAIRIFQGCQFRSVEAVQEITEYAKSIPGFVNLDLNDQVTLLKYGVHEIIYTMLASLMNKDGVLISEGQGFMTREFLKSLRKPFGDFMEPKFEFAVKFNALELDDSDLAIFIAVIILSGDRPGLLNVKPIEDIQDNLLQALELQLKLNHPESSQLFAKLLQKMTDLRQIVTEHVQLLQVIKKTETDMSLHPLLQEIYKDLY

Turning to `CC(C)C(=O)OC(=O)C(C)C`, the activation in test [1] is -15% (inactive); in [9], -7.19% (inactive). Moreover, the Potency entry in test [2], in [6], in [10] and in test [13] was “inactive” in each case. Also, the max response in [3] was 1.13%; in [5] it was -11.3%; in [7], -12.1%; in test [8] it was -4.54% (inactive); in test [11], -7.37% (inactive); in test [12], -4.79% (inactive). Besides, in test [14], the max response is -1.65% (inactive). Besides, the result in [4] was inactive.
As for `COCCOCCOCCO`, the activation in test [1] was 2.13% (inactive); in [9], 13.1% (inactive); in test [15], -0.0316% (inactive). For the same molecule, the Potency entry in test [2], in [10] and in test [13] was “inactive” in each case. Also, the max response in test [3] was 7.14%; in [5], -11.8%; in test [7], -2.04%; in [16], 0.508% (inactive); in test [11], -1.82% (inactive); in [12] it was -7% (inactive). In addition, the max response in [14] is 1.8% (inactive). Also, the result in test [4] and in test [17] was inactive.
Turning to `CC(=O)c1c(C)c([N+](=O)[O-])c(C(C)(C)C)c([N+](=O)[O-])c1C`, the activation in test [1] was 3.65% (inactive); in test [9], 6.99% (inactive); in [20], -2.72% (inactive); in test [15], 0.439% (inactive). Further, the Potency entry in [2], in [19], in test [6], in test [10] and in test [13] was “inactive” in each case. The max response in test [3] was -16.8%; in [5], -17.8%; in [7] it was -24%; in [8], -4.43% (inactive); in test [16], 8.73% (inactive); in test [11] it was -1.24% (inactive). Besides, the max response in [12] was -8.24% (inactive). Further, the outcome in [18] and in test [4] was inactive.
`CCOC(=O)NCCOc1ccc(Oc2ccccc2)cc1`: the values for the max response in test [3], in test [16] and in test [11] were -16.1%, -0.313% (inactive) and -19.4% (inactive), respectively. Moreover, in [18], the outcome was inactive. In addition, the Potency entry in test [6] and in test [13] was “inactive” each time. Moreover, the activation was 2.75% (inactive) in [20] and 5.93% (inactive) in test [15].
Turning to `CCC(C)OC(=O)N1CCCCC1CCO` (stereo not drawn), the max response in [3] is 49.3%; in test [5], -14.7%; in [7], -13%; in test [8], 3.95% (inactive); in test [16], -1.06% (inactive); in test [11] it was -23.7% (inactive). The max response in [12] was -6.27% (inactive); in [14], -1.56% (inactive). In addition, the result in [18], in test [4] and in test [17] was inactive. The Potency result in test [19], in test [6], in [10] and in test [13] was “inactive” each time. Further, the activation in test [9] was -2.97% (inactive); in test [20] it was -1.57% (inactive); in test [15], 1.16% (inactive).
In the case of `O=C1CCCCCCCCCCC1`, the activation was -8.83% (inactive) in [1], -4.42% (inactive) in [9] and 0.997% (inactive) in test [15]. The Potency entry in test [2], in test [19], in test [6], in test [10] and in test [13] was “inactive” throughout. Moreover, the max response was 31.3% in test [3]; -19.7% in test [5]; -10.4% in [7]; 4.14% (inactive) in [8]; -0.988% (inactive) in [16]; -14.8% (inactive) in test [11]. In addition, the max response in test [12] was -4.39% (inactive); in test [14], 0.58% (inactive). In addition, the outcome in test [18] and in test [17] was inactive.
Regarding `CCCCC(CC)COC(C)=O` (stereo not drawn), the activation was -0.969% (inactive) in test [1], -1.18% (inactive) in test [20] and -1.93% (inactive) in [15]. Also, the Potency entry in test [2], in test [19], in test [6] and in test [13] was “inactive” in each case. Besides, the max response in test [3] is 8.6%; in [5], -20.2%; in [7], -1.25%; in test [8] it was -2.2% (inactive); in test [16], -0.237% (inactive); in test [11], 3.74% (inactive). Moreover, the max response in test [12] is -7.43% (inactive); in [14], -1.91% (inactive). In addition, the result in test [18] and in [17] was inactive.
